Data on 26 molecules can be found in PubChem BioAssay (NCATS).

Records with an inconclusive call do not appear. Active and inactive are the calls of the source. Unless noted, calls follow the shape of the dose curve; as a rule, active = well fitted curve in the direction sought with a large enough effect; inconclusive = small, poorly fitted or top-dose-only effect, or another doubt; inactive = no such curve, though single readings can be large; an effect the other way counts as inactive or inconclusive.

The target in assay [1] is Nucleoprotein (Lymphocytic choriomeningitis virus (strain Armstrong)) (UniProt P09992). Nature of the assay: qHTS for Inhibitors of the Functional Ribonucleoprotein Complex (vRNP) of Lymphocytic Choriomeningitis Arenaviruses (LCMV): LCMV Primary Screen - GLuc reporter signal (AID 1347086; calls by dose curve; also: series mostly up to about 57 µM; nearly all actives have a fitted effect of over 70% in size).
Assay [2] can be described thus: qHTS of pediatric cancer cell lines to identify multiple opportunities for drug repurposing: Primary screen for TC32 cells (AID 1347089). Also: nearly all actives have a fitted effect of over 60% in size. Also: potency is read from the fitted curve at half-maximal effect. In short, it runs like this:
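A viability screen of TC32 cells was run over 48 h, with primary MIPE doses spanning 0.78 nM–46 µM and NPC doses 0.59 nM–46 µM. ATP luminescence (CellTiter-Glo) served as the read-out.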

Assay [3] is described as follows: qHTS of pediatric cancer cell lines to identify multiple opportunities for drug repurposing: Primary screen for DAOY cells (AID 1347090). Also: nearly all actives have a fitted effect of over 55% in size. Also: potency is read from the fitted curve at half-maximal effect. The essentials:
(§1)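 Viability measured as metabolically active cells via CellTiter-Glo luminescence following 48 hours of compound exposure, 11-point dilutions in confirmatory testing. 500-1,000 cells/well plated 5 hours before dosing; controls were DMSO and 2.3 µM bortezomib.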
In general terms: qHTS replaces the single test concentration by a dilution series.

Assay [4] can be described thus: qHTS of pediatric cancer cell lines to identify multiple opportunities for drug repurposing: Primary screen for SJ-GBM2 cells (AID 1347091). The essentials:
as §1

Assay [5] in a line: qHTS of pediatric cancer cell lines to identify multiple opportunities for drug repurposing: Primary screen for A673 cells (AID 1347092). Also: nearly all actives have a fitted effect of over 45% in size. Also: potency is read from the fitted curve at half-maximal effect. In short, it runs like this:
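Titration-based qHTS on A673 cells: MIPE compounds spanned 11 points (0.78 nM to 46 µM final), NPC compounds 8 points (0.59 nM to 46 µM final). Viability after 48 h was measured by ATP luminescence.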

A short description of assay [6]: qHTS of pediatric cancer cell lines to identify multiple opportunities for drug repurposing: Primary screen for SK-N-MC cells (AID 1347093). Also: potency is read from the fitted curve at half-maximal effect. In short, it runs like this: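 Metabolically active cells were quantified by ATP-dependent luminescence (CellTiter-Glo, 15 min at room temperature) following 48 h treatment. Cells had been plated at 500-1,000 per well and settled for 5 h beforehand.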

A short description of assay [7]: qHTS of pediatric cancer cell lines to identify multiple opportunities for drug repurposing: Primary screen for BT-37 cells (AID 1347094). Also: potency is read from the fitted curve at half-maximal effect. In short, it runs like this:
(§2)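 Primary screen of approved and investigational compounds on cells in growth media at 37 degrees C, 5% CO2. MIPE set at 11-point and NPC set at 8-point dilutions; viability scored by ATP-based luminescence at 48 hours.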

Assay [8] is described as follows: qHTS of pediatric cancer cell lines to identify multiple opportunities for drug repurposing: Primary screen for NB-EBc1 cells (AID 1347095). Also: potency is read from the fitted curve at half-maximal effect. In short, it runs like this:
as §2

Assay [9] is described as follows: qHTS of pediatric cancer cell lines to identify multiple opportunities for drug repurposing: Primary screen for U-2 OS cells (AID 1347096). Also: nearly all actives have a fitted effect of over 50% in size. Also: potency is read from the fitted curve at half-maximal effect. In short, it runs like this:
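Viability after 48 h compound treatment at 37C, 500-1,000 cells/well, read as ATP luminescence with CellTiter-Glo. Primary screens used 11-point (MIPE, 0.78 nM-46 µM) or 8-point (NPC, 0.59 nM-46 µM) final concentrations; follow-up screens used 11-point dilutions.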

Assay [10] can be described thus: qHTS of pediatric cancer cell lines to identify multiple opportunities for drug repurposing: Primary screen for Saos-2 cells (AID 1347097). Also: nearly all actives have a fitted effect of over 40% in size. Also: potency is read from the fitted curve at half-maximal effect. The essentials: as §2

Chain of Nucleoprotein (Lymphocytic choriomeningitis virus (strain Armstrong)) (P09992 whole entry, looked up): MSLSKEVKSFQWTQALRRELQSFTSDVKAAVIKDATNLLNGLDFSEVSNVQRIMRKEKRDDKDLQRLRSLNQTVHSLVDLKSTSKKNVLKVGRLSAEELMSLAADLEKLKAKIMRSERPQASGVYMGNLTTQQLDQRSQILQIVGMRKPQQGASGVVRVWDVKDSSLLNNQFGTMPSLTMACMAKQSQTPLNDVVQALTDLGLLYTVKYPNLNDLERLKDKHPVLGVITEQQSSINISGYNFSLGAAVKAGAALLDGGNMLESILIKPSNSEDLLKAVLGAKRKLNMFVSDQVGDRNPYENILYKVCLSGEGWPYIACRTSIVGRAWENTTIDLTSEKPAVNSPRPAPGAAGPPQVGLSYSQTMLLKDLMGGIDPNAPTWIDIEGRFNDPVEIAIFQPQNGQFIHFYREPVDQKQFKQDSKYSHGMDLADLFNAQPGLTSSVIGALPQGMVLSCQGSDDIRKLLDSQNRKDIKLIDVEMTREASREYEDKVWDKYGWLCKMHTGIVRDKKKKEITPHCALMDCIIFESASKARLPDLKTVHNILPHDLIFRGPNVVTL

Regarding `CC(C)c1cccc(C(C)C)c1O`, the Potency entry in assay [1], in [2], in assay [3], in assay [4], in [5] and in assay [6] was “inactive” throughout. Further, the Potency result in assay [7], in [8], in [9] and in assay [10] was “inactive” each time.

`COP(=S)(OC)Oc1ccc(SC)c(C)c1`: the Potency result in assay [1], in assay [2], in assay [3], in assay [4], in assay [5] and in [6] was “inactive” each time. Moreover, the Potency result in [7], in assay [8], in assay [9] and in [10] was “inactive” throughout.

Take `O=[N+]([O-])O[C@H]1CO[C@H]2[C@@H]1OC[C@H]2O[N+](=O)[O-]`: the Potency entry in [1], in assay [2], in assay [3], in assay [4], in assay [5] and in [6] was “inactive” each time. The Potency result in assay [7], in assay [8], in [9] and in [10] was “inactive” in each case.

Consider `Clc1ccccc1N1CCNCC1`, for which the Potency entry in assay [1], in assay [2], in [3], in [4], in assay [5] and in assay [6] was “inactive” in each case. Besides, the Potency entry in [7], in assay [8], in assay [9] and in assay [10] was “inactive” throughout.

As to `C[C@]12CCC(=O)C=C1CC[C@@H]1[C@@H]2CC[C@]2(C)C(=O)CC[C@@H]12`, the Potency entry in [1], in assay [2], in [3], in assay [4], in assay [5] and in [6] was “inactive” in each case. Further, the Potency entry in assay [7], in assay [8], in [9] and in assay [10] was “inactive” each time.

As for `CCC1(CC)C(=O)C=CNC1=O`, the Potency entry in assay [1], in assay [2], in [3], in assay [4], in assay [5] and in assay [6] was “inactive” throughout. The Potency result in assay [7], in [8], in assay [9] and in assay [10] was “inactive” in each case.

Take `CCN(CCO)CCn1c(Cc2ccccc2)nc2c1c(=O)n(C)c(=O)n2C`: the Potency result in assay [1], in assay [2], in [3], in [4], in [5] and in assay [6] was “inactive” throughout. The Potency entry in [7], in assay [8], in [9] and in [10] was “inactive” in each case.

Regarding `CCN(CC)CCc1c[nH]c2ccccc12`, the Potency entry in [1], in assay [2], in [3], in [4], in assay [5] and in assay [6] was “inactive” in each case. Moreover, the Potency entry in [7], in assay [8], in assay [9] and in assay [10] was “inactive” throughout.

As to `Nc1nc(N)nc(NC2CC2)n1`, the Potency entry in assay [1], in assay [2], in assay [3], in assay [4], in [5] and in [6] was “inactive” throughout. Also, the Potency entry in assay [7], in assay [8], in [9] and in assay [10] was “inactive” each time.

For `CCC(CC)(CNC(=O)CCCO)c1cccc(OC)c1`, the Potency entry in assay [1], in assay [2], in [3], in assay [4], in assay [5] and in assay [6] was “inactive” in each case. The Potency entry in [7], in assay [8], in assay [9] and in assay [10] was “inactive” in each case.

Turning to `NC1=NC(=O)C(c2ccccc2)O1` (stereo not drawn), the Potency entry in assay [1], in assay [2], in assay [3], in assay [4], in assay [5] and in [6] was “inactive” throughout. The Potency entry in [7], in assay [8], in assay [9] and in [10] was “inactive” each time.

In the case of `C[C@@H]1CC2=CC(=O)CC[C@@H]2[C@H]2CC[C@@]3(C)[C@@H](CC[C@]3(C)O)[C@@H]21`, the Potency entry in assay [1], in [2], in assay [3], in [4], in assay [5] and in assay [6] was “inactive” in each case. The Potency result in assay [7], in assay [8], in [9] and in assay [10] was “inactive” in each case.

For the molecule `COc1ccc2c(c1OC)C(=O)O[C@H]2[C@@H]1c2cc3c(cc2CCN1C)OCO3`, the Potency result in assay [1], in [2], in [3], in assay [4], in assay [5] and in [6] was “inactive” in each case. In addition, the Potency result in [7], in [8], in assay [9] and in assay [10] was “inactive” throughout.

Take `C#C[C@]1(O)CC[C@H]2[C@@H]3CCC4=CC(=O)CC[C@]4(C)[C@H]3CC[C@@]21C`: the Potency result in assay [1], in assay [2], in assay [3], in assay [4], in assay [5] and in assay [6] was “inactive” in each case. The Potency entry in assay [7], in assay [8], in assay [9] and in assay [10] was “inactive” each time.

As for `CCc1cc2c(s1)-n1c(C)nnc1CN=C2c1ccccc1Cl`, the Potency result in [1], in assay [2], in [3], in assay [4], in assay [5] and in [6] was “inactive” each time. For the same molecule, the Potency result in assay [7], in assay [8], in assay [9] and in [10] was “inactive” throughout.

`C[C@]12CCC(=O)C=C1CC[C@@H]1[C@@H]2CC[C@@]2(C)[C@H]1CC[C@]2(C)O`: the Potency result in assay [1], in assay [2], in [3], in assay [5], in assay [7] and in assay [9] was “inactive” throughout.

For `COc1cccc2c1C(=O)c1c(O)c3c(c(O)c1C2=O)C[C@@](O)(C(=O)CO)CC3OC1CC(N2CCOC(OC)C2)C(O)C(C)O1` (stereo partly drawn), the Potency was 26.4 nM (active) in assay [2]; 42.2 nM (active) in [3]; 26.6 nM (active) in assay [5]; 8.4 nM (active) in assay [6]; 27.6 nM (active) in assay [7]; 266 nM (active) in assay [9].

For `C[C@]12CC[C@@H]3c4ccc(OC(=O)N(CCCl)CCCl)cc4CC[C@H]3[C@@H]1CC[C@@H]2O`, the Potency entry in [1], in [2], in assay [3], in [5], in assay [6] and in [7] was “inactive” in each case. Also, the Potency result in assay [9] is “inactive”.

With `C[C@]12CC[C@H]3[C@@H](CCC4=CC(=O)CC[C@@H]43)[C@@H]1CC[C@@H]2OC(=O)CCc1ccco1`, the Potency result in [1], in [2], in assay [3], in assay [5], in assay [6] and in [7] was “inactive” each time. The Potency entry in assay [8] and in [9] was “inactive” throughout.

For `COc1cc(OC)c(OC)cc1C=O`, the Potency entry in assay [1], in [2], in assay [3], in assay [4], in assay [5] and in assay [7] was “inactive” each time. The Potency entry in [8] and in [9] was “inactive” in each case.

Consider `O=C1c2ccccc2C(=O)C1C(=O)C(c1ccccc1)c1ccccc1`, for which the Potency entry in assay [1], in assay [7] and in [9] was “inactive” throughout. In addition, the Potency in assay [3] is 26600 nM (active).

With `Clc1cccc(SC2CCNCC2)n1`, the Potency result in assay [1], in [2], in assay [3], in assay [4], in assay [5] and in assay [7] was “inactive” in each case. The Potency entry in assay [8], in assay [9] and in [10] was “inactive” throughout.

Consider `O=C1OC(CCN2CCCCC2)OC1(c1ccccc1)c1ccccc1` (stereo not drawn), for which the Potency result in assay [1], in assay [2], in assay [4], in assay [7], in assay [8] and in assay [9] was “inactive” each time.

In the case of `CC(C)(N)Cc1ccccc1Cl`, the Potency result in assay [1], in [2], in assay [3], in assay [4], in assay [5] and in assay [6] was “inactive” in each case. Moreover, the Potency result in [7], in [8], in assay [9] and in assay [10] was “inactive” in each case.

`O=c1oc2ccccc2c(O)c1Cc1c(O)c2ccccc2oc1=O`: the Potency result in assay [1], in assay [2], in assay [3], in [5], in assay [7] and in assay [9] was “inactive” each time. The Potency result in assay [10] was “inactive”. For the same molecule, the Potency in [6] and in assay [8] was 15000 nM (active) throughout.

In the case of `C[C@]12Cc3cn[nH]c3C[C@@H]1CC[C@@H]1[C@@H]2CC[C@@]2(C)[C@H]1CC[C@]2(C)O`, the Potency entry in assay [1], in assay [2], in assay [5] and in assay [7] was “inactive” each time. For the same molecule, the Potency in assay [10] is 26600 nM (active).
